Experimental data: PubChem BioAssay (NCATS)
Where “and” joins values, the source holds several entries; their conditions need not be identical. Equal entries are not always repeated. Records with an inconclusive call do not appear. Where a call stands in place of a potency, no number is given. Where a structure was tested more than once in an assay, its records may differ in their call. Calls of active or inactive are those of the source. Unless noted, calls come from the whole dose curve; as a rule, active = well fitted curve in the direction sought with a large enough effect; inconclusive = small, poorly fitted or top-dose-only effect, or another doubt; inactive = no such curve, though single readings can be large; an effect the other way counts as inactive or inconclusive.

Tests used:
[1] = molecular target: Calcium and integrin-binding protein 1 (Homo sapiens) (UniProt Q99828); assay: Primary qHTS for Identification of Calcium Integrin Binding Protein 1 (CIB1) Competitor (AID 1508620);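 note: GST tagged CIB1 binding a fluorescein labelled alphaIIb integrin peptide tracer; top concentration of the series differs between compounds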
How it was run: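 Fluorescence polarization competition: GST-tagged CIB1 (1 uM final) preincubated with compound 15 min at room temperature, then FITC-labelled alphaIIb peptide (100 nM final) added. After 15 min at room temperature, polarization read at Ex 480/Em 540.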

[2] = Primary qHTS for small molecule stabilizers of the endoplasmic reticulum resident proteome: Secreted ER Calcium Modulated Protein (SERCaMP) assay (AID 1508630)
How it was run: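 The SH-SY5Y reporter protocol was run at 3 concentrations up to 38.3 uM (primary) or 11 concentrations (follow-up): 16 h compound, 100 nM thapsigargin for 4 h, then extracellular luciferase luminescence.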

[3] = molecular target: Cytochrome P450 2D6 (Homo sapiens) (UniProt P10635); assay: Cytochrome P450 family 2 subfamily D member 6 (CYP2D6) small molecule antagonists: luciferase biochemical (cell-free) qHTS assay (AID 1645840; active = well fitted curve in the direction sought with a large enough effect in the repeat runs; an effect the other way counts as inactive or inconclusive; note: potency is the fitted concentration of half-maximal effect; nearly all actives have a fitted effect of over 55% in size)
How it was run: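 P450-Glo CYP2D6 system: proluciferin substrate converted by enzyme to luciferin, read by luminescence proportional to activity. Enzyme-substrate mix with compound 10 min at room temperature, then NADPH regeneration 1 h before detection reagent.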

[4] = Primary qHTS for inhibitors of nuclear receptor binding SET domain protein 2 (NSD2) in an isogenic RCH-ACV NSD2 p.E1099K mutant (9B) (AID 1645876); note: nearly all actives have a fitted effect of over 70% in size; note: potency is the fitted concentration of half-maximal effect
[5] = Primary qHTS for inhibitors of nuclear receptor binding SET domain protein 2 (NSD2) in an RCH-ACV wild type WT cells (2C) (AID 1645877); note: nearly all actives have a fitted effect of over 70% in size; note: potency is the fitted concentration of half-maximal effect

Sequence of Calcium and integrin-binding protein 1 (Homo sapiens) (Q99828 whole entry, looked up): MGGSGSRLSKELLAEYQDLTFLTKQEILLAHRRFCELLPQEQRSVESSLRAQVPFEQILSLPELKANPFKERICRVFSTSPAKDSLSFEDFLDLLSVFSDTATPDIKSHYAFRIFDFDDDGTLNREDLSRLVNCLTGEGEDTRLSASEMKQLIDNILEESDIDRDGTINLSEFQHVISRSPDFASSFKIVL
Sequence of Cytochrome P450 2D6 (Homo sapiens) (P10635 whole entry, looked up): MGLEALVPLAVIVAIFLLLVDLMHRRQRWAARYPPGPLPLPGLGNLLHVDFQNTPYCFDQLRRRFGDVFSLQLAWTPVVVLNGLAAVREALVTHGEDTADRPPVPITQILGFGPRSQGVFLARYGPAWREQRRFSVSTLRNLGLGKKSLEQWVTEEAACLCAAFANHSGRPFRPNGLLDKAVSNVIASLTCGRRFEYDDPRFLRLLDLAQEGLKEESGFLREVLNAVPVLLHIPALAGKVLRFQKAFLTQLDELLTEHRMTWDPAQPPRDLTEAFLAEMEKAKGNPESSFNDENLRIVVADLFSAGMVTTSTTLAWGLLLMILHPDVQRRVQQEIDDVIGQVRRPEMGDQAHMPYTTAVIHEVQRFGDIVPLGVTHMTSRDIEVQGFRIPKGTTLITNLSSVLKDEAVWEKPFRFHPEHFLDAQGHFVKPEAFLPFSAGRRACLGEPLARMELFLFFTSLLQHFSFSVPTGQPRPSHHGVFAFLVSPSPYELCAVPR

SMILES: Cc1ccn(-c2ccc(-c3ncco3)cc2)c(=O)c1-c1ccc2nc(N)ncc2c1
- Potency [1]: inactive
- Potency [2]: inactive
- Potency [3]: 16.9 µM (active)
- Potency [4]: 5.9 µM (active)

SMILES: CC1(C)CCC(CN2CCN(c3ccc(C(=O)NS(=O)(=O)c4ccc(NCC5CCOCC5)c([N+](=O)[O-])c4)c(Oc4cnc5[nH]ccc5c4)c3)CC2)=C(c2ccc(Cl)cc2)C1
- Potency [1]: inactive
- Potency [2]: inactive
- Potency [4]: 11.2 µM (active) and inactive
- Potency [5]: 12.6 µM (active) and inactive

SMILES: COc1cc(N2CCC(N3CCN(C)CC3)CC2)ccc1Nc1ncc(Cl)c(Nc2ccccc2S(=O)(=O)C(C)C)n1
- Potency [1]: inactive
- Potency [2]: inactive
- Potency [4]: 1.29 µM (active) and 3.72 µM (active)
- Potency [5]: 649 nM (active) and 1.48 µM (active)

SMILES: CNC1CCC(N(Cc2cccc(-c3ccncc3)c2)C(=O)c2sc3c(F)ccc(F)c3c2Cl)CC1 (configuration not stated)
- Potency [1]: inactive
- Potency [2]: inactive
- Potency [4]: 8.33 µM (active) and 8.17 µM (active)
- Potency [5]: 7.42 µM (active) and 8.17 µM (active)

SMILES: CC(=O)Nc1ccc([C@H](C)C(=O)Nc2ncc(C(C)C)s2)cc1
- Potency [1]: inactive
- Potency [2]: inactive
- Potency [4]: 2.63 µM (active)
- Potency [5]: 2.35 µM (active)

SMILES: CC(C(=O)O)c1ccc(-c2ccccc2)c(F)c1 (configuration not stated)
- Potency [1]: inactive
- Potency [2]: inactive
- Potency [4]: inactive
- Potency [5]: inactive

SMILES: C=C1C(=O)OC(CCCCCCCC)C1C(=O)O (configuration not stated)
- Potency [1]: inactive
- Potency [2]: inactive
- Potency [4]: inactive
- Potency [5]: inactive

SMILES: COc1ccc(-c2nc(N3CCOCC3)c3sc(CN(C)c4ncc(C(=O)NO)cn4)cc3n2)cn1
- Potency [1]: inactive
- Potency [2]: inactive
- Potency [4]: 7.3 nM (active) and 29.5 nM (active)
- Potency [5]: 8.2 nM (active) and 33.2 nM (active)

SMILES: O=c1cc(-c2cccc3c2Sc2ccccc2S3)oc(N2CCOCC2)c1
- Potency [1]: inactive
- Potency [2]: inactive
- Potency [4]: 11.6 µM (active) and 14.8 µM (active)
- Potency [5]: 11.6 µM (active) and 11.8 µM (active)

SMILES: c1cc(-c2sc(-c3ccncc3)c(-c3ccncc3)c2-c2ccncc2)ccn1
- Potency [1]: inactive
- Potency [2]: inactive
- Potency [4]: inactive
- Potency [5]: inactive

SMILES: COc1ncc(-c2ccc3nccc(-c4ccnnc4)c3c2)cc1NS(=O)(=O)c1ccc(F)cc1F
- Potency [1]: inactive
- Potency [2]: inactive
- Potency [4]: 1.3 nM (active) and 8.3 nM (active)
- Potency [5]: 1.2 nM (active) and 7.4 nM (active)

SMILES: NC(=O)[C@@H](CCC(F)(F)F)N(Cc1ccc(-c2ncon2)cc1F)S(=O)(=O)c1ccc(Cl)cc1
- Potency [1]: inactive
- Potency [2]: inactive
- Potency [4]: 23.5 µM (active)
- Potency [5]: 23.5 µM (active)

SMILES: CNC(=O)c1ccc2cc(C3(O)CCn4cncc43)ccc2c1 (configuration not stated)
- Potency [1]: inactive
- Potency [2]: inactive
- Potency [4]: inactive
- Potency [5]: inactive

SMILES: CC[C@@]1(O)C[C@H](O[C@H]2C[C@H](N(C)C)[C@H](O[C@H]3C[C@H](O)[C@H](O[C@H]4CCC(=O)[C@H](C)O4)[C@H](C)O3)[C@H](C)O2)c2c(cc3c(c2O)C(=O)c2c(O)cccc2C3=O)[C@@H]1C(=O)OC
- Potency [1]: inactive
- Potency [2]: inactive
- Potency [4]: 2.63 µM (active)
- Potency [5]: 1.18 µM (active)

SMILES: Nc1ncnc2ccccc12
- Potency [1]: inactive
- Potency [2]: inactive
- Potency [4]: inactive
- Potency [5]: inactive

SMILES: CC(C)C(=O)Oc1ccc(CO)cc1[C@H](CCN(C(C)C)C(C)C)c1ccccc1
- Potency [1]: inactive
- Potency [2]: inactive
- Potency [4]: inactive
- Potency [5]: inactive

SMILES: O=C(Nc1c(Cl)cncc1Cl)c1ccc(OC(F)F)c(OCC2CC2)c1
- Potency [1]: inactive
- Potency [2]: inactive
- Potency [4]: inactive
- Potency [5]: inactive

SMILES: Cc1ccccc1C(C(=O)NC1CCCCC1)N(C(=O)Cn1ccnc1C)c1cccc(F)c1 (configuration not stated)
- Potency [1]: inactive
- Potency [2]: inactive
- Potency [4]: inactive
- Potency [5]: inactive

SMILES: N[C@H](CSC(c1ccccc1)(c1ccccc1)c1ccccc1)C(=O)O
- Potency [1]: inactive
- Potency [2]: inactive
- Potency [4]: inactive
- Potency [5]: inactive

SMILES: O=C(N[C@@H](c1ccccc1)[C@@H]1CCCCN1)c1cccc(C(F)(F)F)c1Cl
- Potency [1]: inactive
- Potency [2]: inactive
- Potency [4]: 18.6 µM (active)
- Potency [5]: 16.6 µM (active)

SMILES: CCOC(CN1C(=O)[C@](CC(=O)Nc2ccc(C)cc2)(NC(=O)Nc2ccc(C)cc2)c2ccccc21)OCC
- Potency [1]: inactive
- Potency [2]: inactive
- Potency [4]: 10.5 µM (active)
- Potency [5]: 6.61 µM (active)

SMILES: CN(C)Cc1ccc(-c2nc3cccc4c3n2CCNC4=O)cc1
- Potency [1]: inactive
- Potency [2]: inactive
- Potency [4]: 11.8 µM (active)
- Potency [5]: 7.42 µM (active)

SMILES: CC(C)=CC[C@@H](O)C1=CC(=O)c2c(O)ccc(O)c2C1=O
- Potency [1]: inactive
- Potency [2]: inactive
- Potency [4]: 23.5 µM (active)
- Potency [5]: 20.9 µM (active)
